The source of these data is PubChem BioAssay (NCATS).

Each structure is given as a SMILES string. “And” between values parts separate entries of the source, which are not always exact repeats. Equal values may be shown once. Inconclusive results are not listed. Values without a mark were called inactive. The source made the active and inactive calls. The call rests on the fitted dose curve; in most records, active means well fitted activation curve with a large enough effect; inconclusive means small, poorly fitted or top-dose-only effect; inactive means no such curve, though single readings can be large or run the other way.
Potency means the concentration at half of the fitted maximal effect.

Cellular tumor antigen p53 (Homo sapiens), sequence (P04637 whole entry, looked up): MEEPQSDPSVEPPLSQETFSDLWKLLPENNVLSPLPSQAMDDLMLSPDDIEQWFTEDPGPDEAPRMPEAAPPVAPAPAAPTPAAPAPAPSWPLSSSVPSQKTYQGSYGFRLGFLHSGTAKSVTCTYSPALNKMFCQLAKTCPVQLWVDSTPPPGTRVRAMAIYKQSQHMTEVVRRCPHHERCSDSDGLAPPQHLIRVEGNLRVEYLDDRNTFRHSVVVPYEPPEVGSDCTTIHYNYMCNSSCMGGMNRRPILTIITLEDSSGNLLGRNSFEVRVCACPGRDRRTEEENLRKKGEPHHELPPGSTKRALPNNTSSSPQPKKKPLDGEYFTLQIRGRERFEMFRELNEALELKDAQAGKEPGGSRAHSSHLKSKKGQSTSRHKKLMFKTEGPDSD

This assay deals with Cellular tumor antigen p53 (Homo sapiens) (UniProt P04637). Put plainly: Primary qHTS for small molecule compounds that upregulate eGFP-tagged delta133p53alpha (in N-terminal) cells. (AID 2060322). Further: nearly all actives have a fitted effect of over 75% in size.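 On activation: series mostly up to about 56 µM; 0% = DMSO vehicle and 100% = reference activator.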 The conditions noted are these: NCI-H358 eGFP-delta133p53alpha fluorescence, 24 h; activation: stronger effect = higher value. The procedure, abridged:
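NCI-H358 cells pre-induced 24 h with 10 ng/ml doxycycline for eGFP-delta133p53alpha, plated dox-free and exposed 24 h at 37C to titrated compounds. Fixed, Hoechst-stained; gated GFP peak intensity by laser scanning cytometry, normalized to DMSO (0%) and 57.5 uM 5-azacytidine (100%).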
For the compound `CCCC(O)C(CC)CO` (stereo not given), the activation was 6.21%. On the same count and under the same terms, the value for `COc1ccc2cc(C=O)ccc2c1` was -1.69%; that for `O=C(O)CC(O)C(=O)O` (stereo not given) was -26.6%; that for `O=c1ccn([C@@H]2O[C@H](CO)[C@H](O)[C@H]2O)c(=O)[nH]1` was 8.95%. Still for that read-out and setting: the value for `O=C(CCCCCCSc1ccc2ccccc2c1)NO` was 0%; that for `CC(C)CCCC(C)NCCC(C)C` (stereo not given) was -13.4%; that for `CC(C=CC1=C(C)CCCC1(C)C)=CC=CC(C)=CC(=O)O` was 15.8% and -23.6%. Still for that read-out and setting: with `CCCNC(C)C(=O)Nc1c(C)csc1C(=O)OC` (stereo not given) the figure was -37.9%; with `CCCC(=O)OCOC(=O)C1=C(C)NC(C)=C(C(=O)OC)C1c1cccc(Cl)c1Cl` (stereo not given), -26.6%. Turning to `COc1cc(C(=O)NCc2ccc(OCCN(C)C)cc2)cc(OC)c1OC`, the activation was 1.67%.

As to `COc1cc(/C=C/C(N)=O)cc(OC)c1OC`, the activation was -18.6%. Same read-out and setting: with `CCN(CC)CCOC(=O)C(c1ccccc1)C1CCCCC1` (stereo not given) the figure was 14.2%; with `O=C(CO)[C@@H](O)[C@H](O)[C@@H](O)CO`, -15.9%.

Take `NS(=O)(=O)c1ccc(NC(=O)CCC(=O)O)cc1`: the activation is 14.1%. The same measure, in the same setting: the value for `COc1cc(C)nc(-n2nc(C)cc2OC)n1` was -12.6%; that for `CC(=O)N[C@H]1[C@H]([C@H](O)[C@H](O)CO)OC(C(=O)O)=C[C@@H]1N=C(N)N` was 5.02%. Regarding `C[C@H]1O[C@@H](n2cc(F)c(=O)[nH]c2=O)[C@H](O)[C@H]1O`, the activation was 0.294%. With `COc1ccc(-n2nc(CCC(=O)N(C)O)cc2-c2ccc(Cl)cc2)cc1`, the activation was -8.47%.

Take `CC(=O)Nc1ccc(S(=O)(=O)Nc2ccc([N+](=O)[O-])cc2)cc1`: the activation is -10.7%. Still for that read-out and setting: with `CC(=O)OC[C@H]1O[C@@H](n2ncc(=O)[nH]c2=O)[C@H](OC(C)=O)[C@@H]1OC(C)=O` the figure was -7.53%. For the compound `CCCC(=O)c1cc(O)c(O)cc1O`, the activation was -37.9%. Consider `CCOC(=O)c1ccc(O)cc1`, for which the activation was -12.6%. Same read-out and setting: with `C[C@H]1C[C@H](O)c2ccsc2S1(=O)=O` the figure was -26.6%; with `CC(C)(C)c1nnc(NS(=O)(=O)c2ccc(N)cc2)s1`, -16.7%; with `CCCCN(CCCC)CC(O)c1cc(Cl)cc2c1-c1ccc(Cl)cc1C2=Cc1ccc(Cl)cc1` (stereo not given), 12%. Still for that read-out and setting: the value for `Cc1c(C(=O)O)c(O)cc2c1C(=O)c1c(O)c([C@@H]3O[C@H](CO)[C@@H](O)[C@H](O)[C@H]3O)c(O)c(O)c1C2=O` was -4.18%. Take `C[C@H](NCc1ccc(OCc2cccc(F)c2)cc1)C(N)=O`: the Potency was 24.3 µM (active). Turning to `CC(C)COC(=O)c1ccc(N)cc1`, the activation was 2.82%. The same measure, in the same setting: with `C[N+](C)(C)CC[N+]1(C)Cc2c(Cl)c(Cl)c(Cl)c(Cl)c2C1` the figure was -1.69%. Still for that read-out and setting: the value for `CCCCC(CC)CNC(=O)CC(C)OC(=O)CCC(=O)O` (stereo not given) was 11.7%; that for `CCN(CC)c1ccc(C(=C2C=CC(=[N+](CC)CC)C=C2)c2cc(S(=O)(=O)O)ccc2S(=O)(=O)[O-])cc1` was -8.47%.

On to `Nc1ccc(C(=O)Oc2ccccc2)c(O)c1`, for which the activation was -3.35%. The same measure, in the same setting: with `Cc1ccccc1N1CCN(CCc2nnc3n2CCCC3)CC1` the figure was -10.7%; with `O=C(NCCc1c[nH]c2ccccc12)c1cccnc1`, 10.9%; with `Cc1cccc(C)c1NC(=O)c1cc(S(N)(=O)=O)c(Cl)cc1O`, -9.21%. With `Cl/C(=C\n1cncn1)c1ccc(Cl)cc1Cl`, the activation is -2.82%.

`CC(=O)OCC(=O)[C@@]1(OC(C)=O)[C@@H](C)C[C@H]2[C@@H]3C[C@H](F)C4=CC(=O)C=C[C@]4(C)[C@@]3(F)[C@@H](O)C[C@@]21C`: the activation was 5.08%. Consider `Oc1cn2c(n1)Nc1ccc(Cl)c(Cl)c1C2`, for which the activation is -8.37%. Same read-out and setting: the value for `CCn1cc(C(=O)O)c(=O)c2cc(F)c(N3CCNCC3)nc21` was -2.51% and 26.4%; that for `COC(=O)c1cc(Cl)c(NC(C)=O)cc1OC` was 11.9%.
